Assay [1] deals with Zika virus NS2B-NS3 protease (unlinked complex). Briefly: Primary screen GU Rhodamine qHTS for Zika virus inhibitors: Unlinked NS2B-NS3 protease assay (AID 1347159). Also: nearly all actives have a fitted effect of over 60% in size. Also: potency is read from the fitted curve at half-maximal effect. As to conditions: Recombinant ZIKV NS2B-NS3 protease, Rhodamine110 substrate fluorescence; series mostly up to 107 µM. The gist of the method:
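Unlinked NS2B/NS3, 25 nM; Rhod110 peptide, 1.5 microM; compounds, up to 114 microM. Reaction run 15 min at RT in 10 mM Tris-HCl pH 8.0, 0.01% Tween 20; kinetic fluorescence change fitted with a 4-parameter Hill model.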
A general note: In qHTS, concentration-response curves come from the screen itself.

The test system of assay [2] is Zika virus NS2B-NS3 protease (linked construct). Briefly: Primary screen NINDS Rhodamine qHTS for Zika virus inhibitors (AID 1347160). Also: nearly all actives have a fitted effect of over 55% in size. Also: potency is read from the fitted curve at half-maximal effect. As to conditions: purified NS2B-NS3 protease, Rhodamine110 substrate fluorescence; series mostly up to 57.1 µM. An outline of the steps: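 Single-chain NS2B-NS3 protease, 25 nM, pH 8.0; compounds preincubated 15 min. Activity: Rhodamine110 release from 1.5 microM substrate over 15 min, room temperature, data fitted to 4-parameter Hill.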

Assay [3] in a line: ZIKV-mCherry secondary qHTS for Zika virus inhibitors (AID 1347158). Also: potency is read from the fitted curve at half-maximal effect. Conditions: Vero cells, ZIKV-mCherry infection imaging, 48-72 h; series mostly up to 49.2 µM. The gist of the method: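 This orthogonal imaging screen measured ZIKV-mCherry infection of Vero cells exposed to compound, MOI 1, 48-72 h. Percent infection came from segmented nuclei scored mCherry-positive above 3 SD of negative controls.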

Assay [4] in a line: Confirmatory screen NINDS Rhodamine qHTS for Zika virus inhibitors (AID 1347161). Also: nearly all actives have a fitted effect of over 60% in size. Also: potency is read from the fitted curve at half-maximal effect. As to conditions: purified enzyme assay, Rhodamine110 substrate fluorescence, 15 min; series mostly up to 114 µM. The gist of the method:
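Purified linked NS2B-NS3 protease (NS2B hydrophilic domain joined to NS3 protease by flexible linker), 25 nM in 10 mM Tris-HCl pH 8.0, 0.01% Tween 20. Compounds titrated, 15 min preincubation at room temperature; 1.5 microM Rhodamine110 substrate, FITC fluorescence change over 15 min.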

Assay [5] relates to Zika virus NS2B-NS3 protease (linked). Nature of the assay: 384 well plate NINDS AMC confirmatory qHTS for Zika virus inhibitors (AID 1347163). Also: nearly all actives have a fitted effect of over 50% in size. Also: potency is read from the fitted curve at half-maximal effect. Conditions: Recombinant NS2B-NS3 protease, Ac-VKTGKR-AMC fluorescence; series mostly up to 1 mM. An outline of the steps:
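Enzyme (5, 30 or 60 nM final) first met test compounds for ~15 min. The AMC-tagged peptide Ac-VKTGKR-AMC followed at 30 microM. Fluorescence was then recorded at 25 min and scaled against no-enzyme and no-inhibitor wells.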

For assay [6], the system named is Zika virus NS2B-NS3 protease (linked construct). Briefly: 384 well plate NINDS Rhodamine confirmatory qHTS for Zika virus inhibitors (AID 1347164).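 Also: fluorescence from protease cleavage of Ac-LKRR-rhodamine 110 substrate; nearly all actives have a fitted effect of over 65% in size.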 Also: potency is read from the fitted curve at half-maximal effect. Conditions: rhodamine-110 peptide substrate fluorescence; series mostly up to 100 µM. An outline of the steps:
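Fluorescence read at ex 485 nm/em 538 nm, 25 min after adding 10 microM Ac-LKRR-Rd substrate at room temperature in the dark; signal normalized to no-enzyme and no-inhibitor controls. Enzyme final 5, 30 or 60 nM; compounds, ~15 min preincubation.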

Assay [7] can be described thus: Vero cells viability qHTS for Zika virus inhibitors (AID 1347167). Conditions: cytotoxicity counter-screen (Zika); series mostly up to 45.9 µM. An outline of the steps:
(§1)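 Luminescent ATP readout (CellTiter Glo) after 30 min at 37 degrees C gives viability; cells in DMEM + 4% FBS were treated 24 to 48 hours with compound, following overnight attachment.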

A short description of assay [8]: Confirmatory screen GU Rhodamine qHTS for Zika virus inhibitors qHTS (AID 1347157). Also: potency is read from the fitted curve at half-maximal effect; nearly all actives have a fitted effect of over 70% in size. Conditions: purified enzyme assay, Rhodamine110 substrate fluorescence, 15 min. The gist of the method:
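In dose–response format, inhibition of unlinked protease (25 nM) was measured with 1.5 microM bis-peptide Rhodamine110 substrate. Aprotinin served as the intraplate control.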

Assay [9] is described as follows: HepG2 cells viability qHTS for Zika virus inhibitors (AID 1347168). Also: potency is read from the fitted curve at half-maximal effect. Conditions: Zika counter-screen; series mostly up to 45.9 µM. An outline of the steps: as §1
The target in assay [10] is Lysine-specific demethylase 5B (Homo sapiens) (UniProt Q9UGL1). Briefly: Optimization screen for KDM5B Histone Demethylases FDH coupled qHTS against the LOPAC library (AID 1347166). As to conditions: KDM5B demethylation, FDH-coupled NADH fluorescence (FDH is formaldehyde dehydrogenase); series mostly up to 57.5 µM. An outline of the steps: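 KDM5BDeltaAP (200nM final) in 50mM HEPES pH 7.5, 0.01% Tween-20 was preincubated with compound for 10 min at room temperature. A substrate mix of 12.5uM H3K4Me3, 25uM a-ketoglutarate, ascorbate, Fe2+, NAD+ and formaldehyde dehydrogenase was then added. NADH fluorescence (340/450 nm) was read initially and after 30 min.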
Lysine-specific demethylase 5B (Homo sapiens), sequence (Q9UGL1 whole entry, looked up): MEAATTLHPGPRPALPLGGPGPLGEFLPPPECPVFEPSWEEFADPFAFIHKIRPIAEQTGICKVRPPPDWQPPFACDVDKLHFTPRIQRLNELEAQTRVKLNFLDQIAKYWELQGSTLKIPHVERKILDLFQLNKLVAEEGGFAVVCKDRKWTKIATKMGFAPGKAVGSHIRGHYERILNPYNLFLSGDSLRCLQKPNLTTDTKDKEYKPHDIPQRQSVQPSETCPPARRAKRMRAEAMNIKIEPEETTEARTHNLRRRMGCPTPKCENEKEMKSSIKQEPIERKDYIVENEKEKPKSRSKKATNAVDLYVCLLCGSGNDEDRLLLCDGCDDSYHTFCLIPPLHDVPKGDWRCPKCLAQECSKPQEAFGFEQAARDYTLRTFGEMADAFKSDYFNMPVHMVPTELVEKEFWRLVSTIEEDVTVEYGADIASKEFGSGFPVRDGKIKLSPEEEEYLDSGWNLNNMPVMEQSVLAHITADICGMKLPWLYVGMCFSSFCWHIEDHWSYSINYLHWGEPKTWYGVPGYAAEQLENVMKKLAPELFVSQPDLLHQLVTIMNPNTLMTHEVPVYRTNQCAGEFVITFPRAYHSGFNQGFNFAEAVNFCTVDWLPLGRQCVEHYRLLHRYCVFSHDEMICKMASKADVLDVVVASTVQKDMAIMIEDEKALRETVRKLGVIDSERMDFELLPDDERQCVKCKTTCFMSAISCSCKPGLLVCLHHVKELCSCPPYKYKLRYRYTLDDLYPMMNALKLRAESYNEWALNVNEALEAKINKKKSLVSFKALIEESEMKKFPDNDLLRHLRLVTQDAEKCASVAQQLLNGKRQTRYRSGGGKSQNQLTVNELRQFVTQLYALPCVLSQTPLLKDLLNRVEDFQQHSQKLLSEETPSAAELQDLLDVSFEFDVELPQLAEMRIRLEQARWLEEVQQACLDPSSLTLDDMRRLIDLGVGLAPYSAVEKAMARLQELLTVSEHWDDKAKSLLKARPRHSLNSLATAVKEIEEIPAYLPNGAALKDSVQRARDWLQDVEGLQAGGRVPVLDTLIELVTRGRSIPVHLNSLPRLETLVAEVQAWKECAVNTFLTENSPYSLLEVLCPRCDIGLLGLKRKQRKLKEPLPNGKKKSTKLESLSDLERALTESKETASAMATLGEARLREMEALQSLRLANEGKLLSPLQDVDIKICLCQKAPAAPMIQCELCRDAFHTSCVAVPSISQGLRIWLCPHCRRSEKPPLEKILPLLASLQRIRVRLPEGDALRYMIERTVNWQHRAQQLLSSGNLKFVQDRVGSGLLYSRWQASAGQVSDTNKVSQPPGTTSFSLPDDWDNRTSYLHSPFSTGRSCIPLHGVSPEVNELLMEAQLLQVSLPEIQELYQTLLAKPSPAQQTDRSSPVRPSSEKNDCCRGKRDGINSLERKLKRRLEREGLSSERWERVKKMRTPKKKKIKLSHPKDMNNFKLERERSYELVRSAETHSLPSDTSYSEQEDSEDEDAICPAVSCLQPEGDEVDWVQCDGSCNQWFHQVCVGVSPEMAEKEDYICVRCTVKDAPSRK

Inconclusive results are not listed. Active and inactive are the calls of the source. Calls follow the shape of the dose curve; as a rule, active = well fitted curve in the direction sought with a large enough effect; inconclusive = small, poorly fitted or top-dose-only effect, or another doubt; inactive = no such curve, though single readings can be large; an effect the other way counts as inactive or inconclusive.

These results are taken from PubChem BioAssay (NCATS).

With `CCOc1cc2c(c(F)c1OCC)C(=N)N(CC(=O)c1cc(N3CCOCC3)c(OC)c(C(C)(C)C)c1)C2`, the Potency result in [1] and in [2] was “inactive” each time.
Consider `COc1ccc(S(=O)(=O)Nc2cccnc2Nc2ccc(O)cc2)cc1`, for which the Potency result in assay [1] and in assay [2] was “inactive” throughout.
Turning to `Nc1ccn(C2CO[C@H](CO)O2)c(=O)n1` (stereo not given in full), the Potency entry in [1] and in assay [2] was “inactive” in each case.
`C=CC(=O)Nc1ccc2ncnc(Nc3ccc(OCc4cccc(F)c4)c(Cl)c3)c2c1`: the Potency in [1] was 44.7 µM (active).
The same measure, in the same setting: under `O=C(O)c1ccc(Nc2ncc3c(n2)-c2ccc(Cl)cc2C(c2c(F)cccc2F)=NC3)cc1` stands 8.91 µM (active).
For the compound `Cn1cc(-c2ccc3ncc(Cc4ccc5ncccc5c4)n3n2)cn1`, the Potency entry in assay [1] and in assay [2] was “inactive” throughout.
As for `Cc1ncc(-c2ccnc(Nc3ccc(S(C)(=O)=O)cc3)n2)n1C(C)C`, the Potency entry in assay [1] and in assay [2] was “inactive” throughout.
With `N#Cc1c(C2CCNCC2)cc(-c2c(O)cccc2OCC2CC2)nc1N`, the Potency result in [1] and in [2] was “inactive” in each case.
With `CC(C)(N)c1ccc(-c2nc3ccccc3nc2-c2ccccc2)cc1`, the Potency entry in [1] and in assay [2] was “inactive” throughout.
Regarding `CCOC(=O)[C@@H](N)Cc1ccc(-c2cc(O[C@H](c3ccc(Cl)cc3-n3ccc(C)n3)C(F)(F)F)nc(N)n2)cc1`, the Potency in assay [1] was 44.7 µM (active).
As for `COc1ccc(S(=O)(=O)Nc2cc(-c3c(O)ccc4ccccc34)c(O)c3ccccc23)cc1`, the Potency result in [3] is “inactive”. In addition, the Potency in [4] was 8.77 µM (active); in assay [5] it was 31.6 µM (active); in assay [6] it was 44.7 µM (active). In addition, the call in assay [7] was inactive.
In the case of `O=c1c(O)c(-c2ccc(O)c(O)c2)oc2cc(O)ccc12`, the Potency in assay [8] is 44.7 µM (active); in [2], 22 µM (active); in assay [4], 44.7 µM (active); in assay [6] it was 316 µM (active). For the same compound, the Potency result in assay [3] and in assay [5] was “inactive” in each case.
`CCC[C@H]1C[C@H](C(=O)N[C@@H]([C@@H]2O[C@@H](SC)[C@@H](O)[C@@H](O)[C@@H]2O)[C@H](C)Cl)N(C)C1`: the Potency entry in assay [1] and in [2] was “inactive” each time.
With `CCCCOc1ccc(C(=O)Nc2ccc(F)cc2F)cc1`, the Potency result in assay [1] and in assay [2] was “inactive” in each case.
As for `CC(C)C[C@H](NC(=O)[C@@H](NC(=O)c1cccc(-c2ccccc2)n1)[C@@H](C)O)B(O)O`, the Potency result in assay [1] and in assay [2] was “inactive” each time.
As for `c1cncc(CN2CCC(n3ncc4c(N5CCOCC5)nc(-c5ccc6[nH]ccc6c5)nc43)CC2)c1`, the Potency result in assay [1] and in assay [2] was “inactive” throughout.
On to `O=C(Nc1cc2cc[nH]c2cn1)c1ccccc1`, for which the Potency result in assay [1] and in [2] was “inactive” throughout.
`CN1CCc2c(c3ccccc3n2Cc2ccc(C(=O)NO)cc2)C1`: the Potency entry in [1] and in [2] was “inactive” each time.
For the compound `Cc1ccc(-n2[nH]c(C)c(N=Nc3cccc(-c4cccc(C(=O)O)c4)c3O)c2=O)cc1C`, the Potency result in [3] and in assay [9] was “inactive” in each case. Besides, the figures for the Potency in assay [4], in assay [5] and in [6] were 2.21 µM (active), 178 µM (active) and 7.94 µM (active), respectively. Further, the call in [7] was inactive.
In the case of `CCCCCCCCc1ccc(CCC(N)(CO)CO)cc1`, the Potency result in [3], in [4] and in [6] was “inactive” throughout. Moreover, the Potency in assay [5] is 70.8 µM (active); in assay [9] it was 26.2 µM (active).
On to `O=C(Nc1ccc(Oc2ccnc3[nH]ccc23)c(F)c1)c1cccn(-c2ccc(F)cc2)c1=O`, for which the Potency result in assay [1] and in assay [2] was “inactive” in each case.
In the case of `c1ccc2c(Oc3nc(Nc4ccc(N5CCOCC5)cc4)c4ncn(C5CCCCC5)c4n3)cccc2c1`, the Potency entry in assay [1] and in assay [2] was “inactive” in each case.
Regarding `C[C@@H](Cc1cc2c(c(C(N)=O)c1)N(CCCO)CC2)NCCOc1ccccc1OCC(F)(F)F`, the Potency entry in assay [1] and in assay [2] was “inactive” in each case.
Turning to `Cc1coc2c1C(=O)C(=O)c1c-2ccc2c(C)cccc12`, the Potency in [1] is 35.5 µM (active); in [2], 25.1 µM (active).
Take `CN(C)CC(=O)N1CCC(c2ccc(NC(=O)c3ncc(C#N)[nH]3)c(C3=CCCCC3)c2)CC1`: the Potency in [8] is 12.4 µM (active); in [4], 9.87 µM (active). For the same compound, the Potency result in assay [2] was “inactive”.
As for `CCc1ccc(C(=O)Nc2cc(CN3CCN(C)CC3)cc(C(F)(F)F)c2)cc1C#Cc1cnc2ccnn2c1`, the Potency entry in [1] and in assay [2] was “inactive” in each case.
Consider `FC(F)c1nc2ccccc2n1-c1nc(N2CCOCC2)nc(N2CCOCC2)n1`, for which the Potency entry in assay [1] and in assay [2] was “inactive” in each case.
In the case of `CC(C)c1cc(C(C)C)c(CC(=O)NS(=O)(=O)Oc2c(C(C)C)cccc2C(C)C)c(C(C)C)c1`, the Potency in assay [8] was 2.21 µM (active); in [3], 3.16 µM (active); in assay [1], 3.16 µM (active); in assay [2] it was 3.16 µM (active); in [4], 2.21 µM (active); in [5] it was 3.16 µM (active). Also, in [6], the Potency entry is “inactive”. The compound was called inactive in assay [7].
Regarding `CN[C@H](CC(C)C)C(=O)N[C@H]1C(=O)N[C@@H](CC(N)=O)C(=O)N[C@@H]2C(=O)N[C@H]3C(=O)N[C@H](C(=O)N[C@H](C(=O)O)c4cc(O)cc(O)c4-c4cc3ccc4O)[C@H](O)c3ccc(c(Cl)c3)Oc3cc2cc(c3O[C@@H]2O[C@H](CO)[C@@H](O)[C@H](O)[C@@H]2O[C@H]2C[C@](C)(N)[C@H](O)[C@H](C)O2)Oc2ccc(cc2Cl)[C@H]1O`, in assay [10], the outcome was inactive.
